The text below walks through data of publication PMC11574364.

Sequence of ADAD1 (Q96M93 77-182): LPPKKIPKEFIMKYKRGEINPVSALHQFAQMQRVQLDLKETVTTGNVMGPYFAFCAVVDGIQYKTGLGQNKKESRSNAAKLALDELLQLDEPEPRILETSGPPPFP

The target in one test is T1, RBM5 (Homo sapiens, UniProt P52756).
T1 sequence: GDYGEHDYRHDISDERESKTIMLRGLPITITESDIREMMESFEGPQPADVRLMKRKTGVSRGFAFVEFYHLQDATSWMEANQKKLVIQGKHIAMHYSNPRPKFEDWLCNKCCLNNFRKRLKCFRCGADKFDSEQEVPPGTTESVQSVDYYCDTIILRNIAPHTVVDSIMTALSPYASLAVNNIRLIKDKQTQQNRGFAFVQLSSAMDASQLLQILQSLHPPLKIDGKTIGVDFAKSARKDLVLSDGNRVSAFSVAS
Kind of test: protein domain microarray probed with biotinylated miRNA; Domain array: 20 mM Tris-HCl pH 7.4, 200 mM KCl, 0.2 mM EDTA, 0.05% NP40, 2 ug/ul heparin, overnight 4 C. ORF array: PBS pH 7.0 with RNase inhibitor, 100 ng RNA; high values mean tight binding. The following applies: ssRNA.
In turn, AGAGGUAGUAGGUUGCAUAGUU showed a binding signal of 1310 ± 32.6 fluorescence intensity.
Regarding UAGCUUAUCAGACUGAUGUUGA, the binding signal worked out at 21.2 ± 2.33 fluorescence intensity.
Sequence UGAGGUAGUAGGUUGUAUAGUU showed a binding signal of 356 ± 13.4 fluorescence intensity.
UGAGGUAGUAGGUUGUAUGGUU had a binding signal of 930 ± 19.2 fluorescence intensity.
On the same count and under the same terms, for UGAGGUAGUAGGUUGUGUGGUU the value was 858 ± 19.2 fluorescence intensity.
Sequence CAGUGCAAUGAUGAAAGGGCAU yielded a binding signal of 593 ± 12.6 fluorescence intensity.

The target in another test is T2, RKHD4(1-2) (Homo sapiens, UniProt A1L020).
T2 sequence: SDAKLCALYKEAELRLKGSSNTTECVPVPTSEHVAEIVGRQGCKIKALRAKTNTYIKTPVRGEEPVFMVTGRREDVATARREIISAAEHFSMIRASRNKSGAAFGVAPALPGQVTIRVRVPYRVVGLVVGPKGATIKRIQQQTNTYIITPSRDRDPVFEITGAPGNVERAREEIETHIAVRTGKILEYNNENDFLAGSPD
The test is described as above. Particulars: ssRNA.
AGAGGUAGUAGGUUGCAUAGUU gave a binding signal of 1980 ± 164 fluorescence intensity.
On the same count and under the same terms, the same measure for UAGCUUAUCAGACUGAUGUUGA: 932 ± 115 fluorescence intensity; for UGAGGUAGUAGGUUGUAUAGUU: 1130 ± 28.7 fluorescence intensity.
In turn, UGAGGUAGUAGGUUGUAUGGUU returned a binding signal of 1640 ± 102 fluorescence intensity.
UGAGGUAGUAGGUUGUGUGGUU showed a binding signal of 1430 ± 37.1 fluorescence intensity.
Regarding CAGUGCAAUGAUGAAAGGGCAU, the binding signal was 1280 ± 81.8 fluorescence intensity.

The next test has as its target T3, SRP46 (Homo sapiens, UniProt Q9BRL6).
T3 sequence: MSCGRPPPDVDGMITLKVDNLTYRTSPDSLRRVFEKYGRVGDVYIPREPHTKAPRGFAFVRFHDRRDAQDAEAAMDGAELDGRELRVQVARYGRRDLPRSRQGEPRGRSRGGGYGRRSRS
The description is as above. Particulars: ssRNA.
AGAGGUAGUAGGUUGCAUAGUU gave a binding signal of 1390 ± 35.5 fluorescence intensity.
UAGCUUAUCAGACUGAUGUUGA displayed a binding signal of 41.5 ± 2.43 fluorescence intensity.
Take UGAGGUAGUAGGUUGUAUAGUU: the binding signal worked out at 208 ± 90.3 fluorescence intensity.
UGAGGUAGUAGGUUGUAUGGUU came in with a binding signal of 1040 ± 52.8 fluorescence intensity.
Take UGAGGUAGUAGGUUGUGUGGUU: the binding signal is 1046 ± 4.09 fluorescence intensity.
Still for that read-out and setting: for CAGUGCAAUGAUGAAAGGGCAU the value was 797 ± 34.1 fluorescence intensity.

In a further test the target is PRPF8 (Homo sapiens, UniProt Q6P2Q9). The description is as above. The following applies: ssRNA.
Sequence of PRPF8 (Q6P2Q9 965-1100): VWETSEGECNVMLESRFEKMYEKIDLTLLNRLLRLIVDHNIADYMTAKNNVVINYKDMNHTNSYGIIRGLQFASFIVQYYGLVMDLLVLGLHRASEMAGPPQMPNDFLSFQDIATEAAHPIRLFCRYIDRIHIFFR
For UGAGGUAGUAGGUUGUAUAGUU, the binding signal was 25.3 ± 8.73 fluorescence intensity.
On the same count and under the same terms, for UGAGGUAGUAGGUUGUAUGGUU the value was 22 ± 1.98 fluorescence intensity; for CAGUGCAAUGAUGAAAGGGCAU, 31.6 ± 16.2 fluorescence intensity.

Another test deals with PPIE (Homo sapiens, UniProt Q9UNP9). The test is described as above. The following applies: ssRNA.
Sequence of PPIE (Q9UNP9 1-110): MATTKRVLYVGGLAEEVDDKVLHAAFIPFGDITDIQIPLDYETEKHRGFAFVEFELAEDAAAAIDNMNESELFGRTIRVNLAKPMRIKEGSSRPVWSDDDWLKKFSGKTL
AGAGGUAGUAGGUUGCAUAGUU yielded a binding signal of 817 ± 64.4 fluorescence intensity.
UAGCUUAUCAGACUGAUGUUGA gave a binding signal of 91.8 ± 5.98 fluorescence intensity.
Regarding UGAGGUAGUAGGUUGUAUAGUU, the binding signal was found to be 232 ± 2.04 fluorescence intensity.
Same read-out and setting: for UGAGGUAGUAGGUUGUAUGGUU the value was 958 ± 40.9 fluorescence intensity; for UGAGGUAGUAGGUUGUGUGGUU, 1030 ± 108 fluorescence intensity; for CAGUGCAAUGAUGAAAGGGCAU, 451 ± 19.3 fluorescence intensity.

Another test concerns the target ADAD1 (Homo sapiens, UniProt Q96M93). The description is as above. The following applies: ssRNA.
AGAGGUAGUAGGUUGCAUAGUU had a binding signal of 65 ± 1.55 fluorescence intensity.
In the case of UGAGGUAGUAGGUUGUAUAGUU, the binding signal is 23.1 ± 6.46 fluorescence intensity.
The sequence UGAGGUAGUAGGUUGUAUGGUU had a binding signal of 97.885 ± 0.0354 fluorescence intensity.
Consider UGAGGUAGUAGGUUGUGUGGUU, for which the binding signal amounted to 157 ± 3.28 fluorescence intensity.
The same measure, in the same setting: for CAGUGCAAUGAUGAAAGGGCAU the value was 44.5 ± 2.96 fluorescence intensity.

In a further test the target is T4, SFRS5 (Homo sapiens, UniProt Q13243).
T4 sequence: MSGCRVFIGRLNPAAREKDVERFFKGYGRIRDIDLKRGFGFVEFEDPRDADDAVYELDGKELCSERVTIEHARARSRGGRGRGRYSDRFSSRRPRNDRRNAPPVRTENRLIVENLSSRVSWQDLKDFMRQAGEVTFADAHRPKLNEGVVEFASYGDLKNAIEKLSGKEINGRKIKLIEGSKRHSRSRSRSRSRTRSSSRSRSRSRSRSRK
The test is described as above. The following applies: ssRNA.
Sequence AGAGGUAGUAGGUUGCAUAGUU returned a binding signal of 151 ± 12.7 fluorescence intensity.
On the same count and under the same terms, for UGAGGUAGUAGGUUGUAUGGUU the value was 155 ± 8.02 fluorescence intensity; for UGAGGUAGUAGGUUGUGUGGUU, 215 ± 3.13 fluorescence intensity; for CAGUGCAAUGAUGAAAGGGCAU, 151 ± 10.5 fluorescence intensity.

The target of a further test is RBMXL2 (Homo sapiens, UniProt O75526). The test is described as above. Particulars: ssRNA.
Sequence of RBMXL2 (O75526 1-110): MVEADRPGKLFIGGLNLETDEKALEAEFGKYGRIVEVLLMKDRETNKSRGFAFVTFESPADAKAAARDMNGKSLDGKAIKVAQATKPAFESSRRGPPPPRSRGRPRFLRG
Consider AGAGGUAGUAGGUUGCAUAGUU, for which the binding signal was 2569 ± 8.99 fluorescence intensity.
As for UAGCUUAUCAGACUGAUGUUGA, the binding signal came to 826.37 ± 0.587 fluorescence intensity.
The sequence UGAGGUAGUAGGUUGUAUAGUU yielded a binding signal of 867 ± 9.01 fluorescence intensity.
Sequence UGAGGUAGUAGGUUGUAUGGUU came in with a binding signal of 1440 ± 338 fluorescence intensity.
In the case of UGAGGUAGUAGGUUGUGUGGUU, the binding signal turned out to be 1610 ± 44.5 fluorescence intensity.
With CAGUGCAAUGAUGAAAGGGCAU, the binding signal is 1800 ± 20.8 fluorescence intensity.
